# Results from the supplement of paper PMC6411743.
# ± gives the standard deviation of the averaged measurements. About 6,500 targets were measured; listed, in parts, are those with the largest changes and a random draw of the rest.
# Columns and labels:
# Experiment in all cases: NP40-soluble protein abundance relative to vehicle (solubility fold change) (ratio); higher = more soluble protein in presence of ATP
# [1] = target: T1, UniProt O95983|O95983-2|K7EIE8
# T1 sequence (whole entry): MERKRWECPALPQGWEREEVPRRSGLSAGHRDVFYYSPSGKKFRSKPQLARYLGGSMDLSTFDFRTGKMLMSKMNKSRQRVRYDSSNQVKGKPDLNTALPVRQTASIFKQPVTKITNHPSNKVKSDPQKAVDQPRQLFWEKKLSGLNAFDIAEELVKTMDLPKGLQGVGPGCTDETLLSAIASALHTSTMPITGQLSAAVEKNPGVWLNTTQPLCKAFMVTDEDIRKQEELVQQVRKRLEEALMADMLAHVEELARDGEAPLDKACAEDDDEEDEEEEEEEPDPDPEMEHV
# How it was run: (§1)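 Values are fold changes against the detergent-processed vehicle, based on vsn-normalised intensities. Jurkat crude lysate was treated at eight concentrations from 0.1 to 10 mM (10 min at room temperature, then 3 min at 37 °C), solubilised with 0.8% NP40 and benzonase, ultracentrifuged and analysed by TMT-labelled LC-MS/MS over three independent experiments.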
# UniProt P11177|P11177-2 = target: T2, UniProt P11177|P11177-2
# T2 sequence (whole entry): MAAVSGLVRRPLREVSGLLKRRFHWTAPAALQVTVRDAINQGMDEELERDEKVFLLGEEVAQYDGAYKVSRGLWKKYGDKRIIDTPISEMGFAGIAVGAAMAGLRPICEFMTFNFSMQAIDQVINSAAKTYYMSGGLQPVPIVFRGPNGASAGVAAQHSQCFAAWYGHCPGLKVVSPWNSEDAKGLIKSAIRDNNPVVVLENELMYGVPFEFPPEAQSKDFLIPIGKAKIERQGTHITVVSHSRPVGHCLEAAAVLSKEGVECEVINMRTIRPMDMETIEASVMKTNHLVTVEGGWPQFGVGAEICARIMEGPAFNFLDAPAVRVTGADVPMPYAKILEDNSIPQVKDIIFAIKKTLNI
# How it was run: as §1
# [2] = target: T3, UniProt P29728-2|A0A087X0V5|P29728
# T3 sequence (whole entry): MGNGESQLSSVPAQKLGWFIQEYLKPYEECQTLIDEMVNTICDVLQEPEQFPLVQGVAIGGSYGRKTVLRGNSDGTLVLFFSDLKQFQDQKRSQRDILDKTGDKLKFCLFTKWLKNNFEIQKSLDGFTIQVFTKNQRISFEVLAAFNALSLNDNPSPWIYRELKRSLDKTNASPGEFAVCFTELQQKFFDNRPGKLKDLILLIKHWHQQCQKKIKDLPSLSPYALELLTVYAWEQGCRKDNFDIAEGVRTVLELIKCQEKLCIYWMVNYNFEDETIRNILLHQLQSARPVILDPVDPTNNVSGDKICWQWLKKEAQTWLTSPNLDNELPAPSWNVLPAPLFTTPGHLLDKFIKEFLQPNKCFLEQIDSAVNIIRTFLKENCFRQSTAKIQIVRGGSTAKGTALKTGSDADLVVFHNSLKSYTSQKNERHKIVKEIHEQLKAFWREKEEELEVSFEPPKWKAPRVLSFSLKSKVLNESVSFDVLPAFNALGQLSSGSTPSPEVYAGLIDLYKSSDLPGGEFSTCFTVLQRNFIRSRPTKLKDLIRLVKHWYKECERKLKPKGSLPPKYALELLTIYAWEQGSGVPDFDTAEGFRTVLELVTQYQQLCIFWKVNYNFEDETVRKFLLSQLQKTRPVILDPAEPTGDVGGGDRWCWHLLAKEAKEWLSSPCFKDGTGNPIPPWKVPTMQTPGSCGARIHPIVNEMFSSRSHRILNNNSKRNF
# How it was run: as §1
# [3] = target: T4, UniProt P52594|P52594-2|P52594-3|P52594-4
# T4 sequence (whole entry): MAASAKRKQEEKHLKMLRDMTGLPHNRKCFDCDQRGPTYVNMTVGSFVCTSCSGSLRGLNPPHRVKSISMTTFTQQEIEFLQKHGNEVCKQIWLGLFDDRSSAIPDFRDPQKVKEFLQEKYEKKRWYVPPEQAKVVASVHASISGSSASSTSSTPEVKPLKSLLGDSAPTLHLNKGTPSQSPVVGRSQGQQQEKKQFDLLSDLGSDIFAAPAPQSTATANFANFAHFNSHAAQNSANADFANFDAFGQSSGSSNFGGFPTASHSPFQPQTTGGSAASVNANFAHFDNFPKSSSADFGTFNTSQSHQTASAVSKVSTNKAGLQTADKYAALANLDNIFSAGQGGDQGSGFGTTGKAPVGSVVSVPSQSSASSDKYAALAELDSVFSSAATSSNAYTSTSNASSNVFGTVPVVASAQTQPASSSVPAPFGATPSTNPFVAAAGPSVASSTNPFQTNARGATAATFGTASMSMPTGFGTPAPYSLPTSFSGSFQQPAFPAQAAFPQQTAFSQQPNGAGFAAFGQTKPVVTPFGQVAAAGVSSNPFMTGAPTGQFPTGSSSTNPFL
# How it was run: as §1
# UniProt P52757|P52757-9 = target: T5, UniProt P52757|P52757-9
# T5 sequence (whole entry): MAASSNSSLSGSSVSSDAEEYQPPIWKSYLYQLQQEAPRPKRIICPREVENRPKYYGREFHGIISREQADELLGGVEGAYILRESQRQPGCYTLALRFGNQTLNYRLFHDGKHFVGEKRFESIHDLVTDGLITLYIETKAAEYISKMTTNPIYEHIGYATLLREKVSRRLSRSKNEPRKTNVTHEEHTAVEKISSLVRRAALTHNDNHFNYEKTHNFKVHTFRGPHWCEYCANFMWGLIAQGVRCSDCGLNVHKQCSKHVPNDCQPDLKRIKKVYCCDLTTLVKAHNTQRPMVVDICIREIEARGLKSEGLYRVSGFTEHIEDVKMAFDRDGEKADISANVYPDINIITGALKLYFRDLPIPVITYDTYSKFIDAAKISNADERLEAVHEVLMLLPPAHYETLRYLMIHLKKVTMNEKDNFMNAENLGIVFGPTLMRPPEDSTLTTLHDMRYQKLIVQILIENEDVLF
# How it was run: as §1
# UniProt Q02040 = target: T6, UniProt Q02040
# T6 sequence (whole entry): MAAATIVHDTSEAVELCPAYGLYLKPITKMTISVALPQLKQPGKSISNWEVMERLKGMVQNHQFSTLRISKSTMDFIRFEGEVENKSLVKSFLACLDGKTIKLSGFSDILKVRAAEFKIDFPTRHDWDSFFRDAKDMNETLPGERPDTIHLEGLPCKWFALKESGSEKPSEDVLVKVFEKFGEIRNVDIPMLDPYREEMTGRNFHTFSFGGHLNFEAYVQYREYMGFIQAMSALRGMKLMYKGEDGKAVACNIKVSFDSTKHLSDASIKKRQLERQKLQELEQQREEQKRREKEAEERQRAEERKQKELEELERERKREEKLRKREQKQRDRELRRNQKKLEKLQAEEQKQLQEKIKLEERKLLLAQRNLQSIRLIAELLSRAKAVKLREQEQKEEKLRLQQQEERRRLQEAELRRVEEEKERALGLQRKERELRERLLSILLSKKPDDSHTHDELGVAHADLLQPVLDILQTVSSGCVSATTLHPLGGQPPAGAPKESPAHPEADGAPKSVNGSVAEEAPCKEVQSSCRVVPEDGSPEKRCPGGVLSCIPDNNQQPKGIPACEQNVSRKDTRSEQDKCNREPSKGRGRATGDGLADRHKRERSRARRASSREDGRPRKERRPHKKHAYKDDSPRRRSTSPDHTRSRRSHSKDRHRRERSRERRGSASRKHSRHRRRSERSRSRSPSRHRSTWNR
# How it was run: as §1
# YWHAZ = target: T7, YWHAZ (UniProt P63104)
# T7 sequence (whole entry): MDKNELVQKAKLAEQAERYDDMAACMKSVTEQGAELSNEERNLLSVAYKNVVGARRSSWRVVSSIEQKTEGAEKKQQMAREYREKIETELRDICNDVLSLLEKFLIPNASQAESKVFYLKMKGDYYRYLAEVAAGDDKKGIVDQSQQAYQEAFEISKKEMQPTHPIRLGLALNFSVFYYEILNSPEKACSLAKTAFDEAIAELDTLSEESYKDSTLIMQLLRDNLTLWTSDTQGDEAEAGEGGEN
# How it was run: as §1
smiles,measurement,setting,value
Nc1ncnc2c1ncn2[C@@H]1O[C@H](COP(=O)(O)OP(=O)(O)OP(=O)(O)O)[C@@H](O)[C@H]1O [adenosine triphosphate],NP40-soluble protein abundance,[1]; concentration: 6mM,1.02 ± 0.16
same,NP40-soluble protein abundance,[1]; concentration: 8mM,1.01 ± 0.065
same,NP40-soluble protein abundance,[1]; concentration: 10mM,0.92 ± 0.082
same,NP40-soluble protein abundance,UniProt P11177|P11177-2; concentration: 1mM,1.14 ± 0.069
same,NP40-soluble protein abundance,UniProt P11177|P11177-2; concentration: 2mM,1.04 ± 0.041
same,NP40-soluble protein abundance,UniProt P11177|P11177-2; concentration: 4mM,1 ± 0.05
same,NP40-soluble protein abundance,UniProt P11177|P11177-2; concentration: 6mM,1.02 ± 0.18
same,NP40-soluble protein abundance,UniProt P11177|P11177-2; concentration: 8mM,1.05 ± 0.14
same,NP40-soluble protein abundance,UniProt P11177|P11177-2; concentration: 10mM,1.02 ± 0.12
same,NP40-soluble protein abundance,[2]; concentration: 1mM,1.73 ± 0.11
same,NP40-soluble protein abundance,[2]; concentration: 2mM,1.65 ± 0.019
same,NP40-soluble protein abundance,[2]; concentration: 4mM,1.7 ± 0.046
same,NP40-soluble protein abundance,[2]; concentration: 6mM,1.55 ± 0.12
same,NP40-soluble protein abundance,[2]; concentration: 8mM,1.74 ± 0.042
same,NP40-soluble protein abundance,[2]; concentration: 10mM,1.68 ± 0.047
same,NP40-soluble protein abundance,[3]; concentration: 1mM,0.945 ± 0.033
same,NP40-soluble protein abundance,[3]; concentration: 2mM,0.961 ± 0.012
same,NP40-soluble protein abundance,[3]; concentration: 4mM,0.963 ± 0.019
same,NP40-soluble protein abundance,[3]; concentration: 6mM,0.987 ± 0.037
same,NP40-soluble protein abundance,[3]; concentration: 8mM,0.93 ± 0.052
same,NP40-soluble protein abundance,[3]; concentration: 10mM,0.918 ± 0.033
same,NP40-soluble protein abundance,UniProt P52757|P52757-9; concentration: 1mM,0.952 ± 0.13
same,NP40-soluble protein abundance,UniProt P52757|P52757-9; concentration: 2mM,0.971 ± 0.14
same,NP40-soluble protein abundance,UniProt P52757|P52757-9; concentration: 4mM,1 ± 0.23
same,NP40-soluble protein abundance,UniProt P52757|P52757-9; concentration: 6mM,0.948 ± 0.094
same,NP40-soluble protein abundance,UniProt P52757|P52757-9; concentration: 8mM,0.989 ± 0.091
same,NP40-soluble protein abundance,UniProt P52757|P52757-9; concentration: 10mM,0.983 ± 0.12
same,NP40-soluble protein abundance,UniProt Q02040; concentration: 1mM,1.4 ± 0.24
same,NP40-soluble protein abundance,UniProt Q02040; concentration: 2mM,1.56 ± 0.34
same,NP40-soluble protein abundance,UniProt Q02040; concentration: 4mM,1.8 ± 0.45
same,NP40-soluble protein abundance,UniProt Q02040; concentration: 6mM,2.02 ± 0.41
same,NP40-soluble protein abundance,UniProt Q02040; concentration: 8mM,2.19 ± 0.54
same,NP40-soluble protein abundance,UniProt Q02040; concentration: 10mM,2.43 ± 0.62
same,NP40-soluble protein abundance,YWHAZ; concentration: 1mM,0.892 ± 0.2
same,NP40-soluble protein abundance,YWHAZ; concentration: 2mM,0.94 ± 0.045
same,NP40-soluble protein abundance,YWHAZ; concentration: 4mM,0.896 ± 0.025
same,NP40-soluble protein abundance,YWHAZ; concentration: 6mM,0.918 ± 0.17
same,NP40-soluble protein abundance,YWHAZ; concentration: 8mM,0.8927 ± 0.0068
same,NP40-soluble protein abundance,YWHAZ; concentration: 10mM,0.819 ± 0.066
